In the library only some 2.3% were active in any assay of this set; here they are far more common.
CHRM1 agonist – activates human CHRM1 receptor. P11229. CHO-K1 hM1, Fluo-8 calcium fluorescence, agonist mode; 0% DMSO, 100% acetylcholine EC100. activation, % at 3 µM. actives 0.33% (n = 360,000). AID 588814;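 active = activation above the run's mean compound activation plus 3 SD, cut at about 16% in these data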;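 also: peak over basal fluorescence ratio within a 140 s kinetic read after compound addition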
Target sequence (P11229 whole entry, looked up): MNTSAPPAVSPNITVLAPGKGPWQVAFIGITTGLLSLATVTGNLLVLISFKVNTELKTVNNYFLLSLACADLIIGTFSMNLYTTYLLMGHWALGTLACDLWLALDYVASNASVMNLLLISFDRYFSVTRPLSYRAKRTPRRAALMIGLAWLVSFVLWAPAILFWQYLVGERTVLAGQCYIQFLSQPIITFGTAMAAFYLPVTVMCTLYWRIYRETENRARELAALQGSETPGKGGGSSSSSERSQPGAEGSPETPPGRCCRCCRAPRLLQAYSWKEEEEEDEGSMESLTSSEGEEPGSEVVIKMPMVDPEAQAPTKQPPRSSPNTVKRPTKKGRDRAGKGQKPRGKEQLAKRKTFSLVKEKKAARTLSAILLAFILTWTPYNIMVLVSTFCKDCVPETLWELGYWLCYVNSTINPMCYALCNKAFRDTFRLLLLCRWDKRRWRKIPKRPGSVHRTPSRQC
CHO-K1 Ca PAM – counter-screen for M1 PAMs: effect in parental CHO-K1 cells; activation, % at 3 µM; ATP EC20, Fluo-8 calcium fluorescence; 0% at ATP EC20, 100% at ATP max; AID 602247; actives 0.02% (n = 360,000);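 active = activation above the run cutoff, the mean activation of all test compounds plus 3 SD, cut at about 40% in these data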;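 also: peak over basal fluorescence ratio in a 140 s read after ATP addition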
CHO-K1 Ca antag – M1 antagonist counterscreen hit in parental CHO-K1 cells; ATP-induced calcium, Fluo-8 fluorescence; inhibition, % at 3 µM; actives 0.6% (n = 360,000); AID 602250;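 active = inhibition above a per-plate cutoff, the plate's mean sample inhibition plus 3 SD, cut at about 24% in these data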;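 also: 0% = DMSO plus EC80 ATP and 100% = DMSO alone without ATP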
M1 antag – human CHRM1 antagonism; CHO-K1 hM1, Fluo-8 calcium fluorescence, ACh EC80 antagonist; inhibition, % at 3 µM; actives 1.3% (n = 360,000); AID 588852;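 active = percent inhibition above its own plate's cutoff, namely the mean of that plate's compound wells plus 3 SD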;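 also: peak over basal fluorescence ratio during 140 s after agonist addition; 0% = ACh EC80 plus DMSO and 100% = DMSO alone without agonist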
M1 ag parental – nonselective activator or artifact in parental CHO-K1 cells; Fluo-8 calcium fluorescence; scaled to maximal ATP response, vehicle zero; activation, % at 3 µM; actives 0.48% (n = 360,000); AID 602248; in the data active = activation above about 15%;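 also: untransfected CHO-K1 host cells lacking M1 receptor as counterscreen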
CHRM1 PAM – positive allosteric modulators of human M1 muscarinic receptor; CHO-K1 hM1, Fluo-8 calcium fluorescence, ACh EC20; 0% = ACh EC20, 100% = maximal ACh; activation, % at 3 µM; P11229; actives 0.088% (n = 360,000); AID 588819; in the data active = activation above about 19%, passing the limit was not always enough
The depositor's hits bear a star; . = not tested or not shown.

SMILES	CHRM1 agonist	CHO-K1 Ca PAM	CHO-K1 Ca antag	M1 antag	M1 ag parental	CHRM1 PAM
O=C1c2cccc3c(N4CCCCC4)ccc(c23)C(=O)N1c1ccccc1O	40*	-7	30*	44*	36*	-13
CCOC(=O)N1CCC(N2CCCC(CO)(Cc3ccccc3C)C2)CC1 (stereo not drawn)	-10	1	-3	26*	0	-20
C/C(=N\NS(=O)(=O)c1ccccc1)c1ccc2c(c1)OCO2	-3	11	-11	-14	1	9
Cc1[nH]c(=O)nc(NN=Cc2ccc(Cl)cc2)c1C(=O)Nc1ccc(Cl)cc1	-3	16	-10	-14	1	9
O=C(NNC1=Nc2cccc3cccc1c23)c1ccc(Br)cc1	-4	16	-4	-2	2	-2
Cc1ccc(NC(=O)CSc2nnc(-c3cnccn3)n2Cc2ccco2)cc1	-7	-7	2	1	0	-1
C=CCN(c1ccc(C(=O)NCCN2CCOCC2)cc1)S(C)(=O)=O	-3	16	-10	-9	1	12
CCOc1ccc(NCc2cccn2-c2nnc(N3CCC(C(=O)NCCCN4C(C)CCCC4C)CC3)s2)cc1 (stereo not drawn)	-6	22	-10	78*	1	-22
CCC1CCCCN1CCCNC(=O)CCCOc1cc(=O)n(C)c2ccccc12 (stereo not drawn)	-10	20	-6	49*	0	-29
O=c1c2cc(N3CCOCC3)ccc2[nH]c(=S)n1CCCN1CCCCCC1	-6	11	-2	23*	0	-24
Cc1cc(C)c(NC(=O)c2cccc3c2C(=O)N(C2CCCCC2)C3)c(C)c1	-2	-4	-13	-2	-1	3
CN(C)CCCNC(=O)N1c2ccccc2C=Cc2ccccc21	-9	10	-10	97*	1	-29
O=C(NC1CC2CCCC(C1)N2C(=S)Nc1ccccc1Cl)C1CC1 (stereo not drawn)	-11	7	-14	7	0	-12
CCOC(=O)C1CCCN(CCC(=O)Nc2ccccc2)C1 (stereo not drawn)	8	19	-5	4	0	-5
Cc1c(C(=O)NCc2ccco2)sc(=O)n1Cc1ccc(S(C)(=O)=O)cc1	-8	3	1	-21	1	7
O=[N+]([O-])c1cc([N+](=O)[O-])c(Oc2cc(Cl)ccc2Cl)cc1NC1CCCCCCC1	0	9	-15	-6	1	4
CCC(=O)c1ccc(OCC(=O)Nc2nc(C)cs2)cc1	1	7	-5	-10	2	4
COC(=O)c1ccn(CSc2c(F)c(F)cc(F)c2F)n1	-4	13	-11	-12	0	13
Oc1[nH]c2ccccc2c1/C=N/N1CCCCC1	32*	28	-11	22	1	-12
O=C(Nc1cc(Sc2ccccn2)cc([N+](=O)[O-])c1)c1ccc([N+](=O)[O-])cc1	2	14	-4	24*	3	-16
CN(C)CCOC(c1ccc(Cl)cc1)c1ccccn1 (stereo not drawn)	-8	-4	1	42	0	-24
Cc1ccccc1OCCC(=O)OCC(=O)c1c(N)n(CC(C)C)c(=O)n(C)c1=O	1	-12	24*	38*	15*	-15
C=CCn1cccc(C(=O)Nc2ccc(OC)c(OC)c2)c1=O	-3	1	5	0	16*	0
N#C/C(=C/c1ccc(-c2ccc(S(N)(=O)=O)cc2)o1)C(=O)Nc1ccccc1	-3	11	28*	23	4	-15
O=C(Nc1ccc(Cl)cc1)Nc1nc(-c2ccccc2O)cs1	9	-9	15	35*	17*	-11
SMILES	CHRM1 agonist	CHO-K1 Ca PAM	CHO-K1 Ca antag	M1 antag	M1 ag parental	CHRM1 PAM
O=C(N/N=C/c1cc(Br)cc(Br)c1O)c1cccc(N2CCCC2=O)c1	-9	1	34*	-2	-1	9
Cc1nc2c(C)cccn2c(=O)c1NC(=O)c1ccc2c(c1)OCO2	2	-20	-3	-1	2	6
COCc1cc(CN2CCCC(C(=O)c3cccc(C(F)(F)F)c3)C2)ccc1OC (stereo not drawn)	-12	14	-9	43*	2	-31
COc1ccc2c(c1)N(C[C@H](C)CN(C)C)c1ccccc1S2	-7	0	-3	99*	1	-27
O=C(NNC(=O)C1CC(c2cccs2)=NO1)Nc1ccccc1 (stereo not drawn)	-1	20	-10	13	0	4
COC(=O)c1c(C)[nH]c(C(=O)C(C)OC(=O)c2ccco2)c1C (stereo not drawn)	-1	11	-15	4	2	3
CCN1CCN(c2ccc(S(=O)(=O)N3CCOCC3)cc2NC(=O)c2ccc(Cl)cc2Cl)CC1	-6	26	5	-7	3	6
CCN(c1cccc(C(F)(F)F)c1)S(=O)(=O)c1ccc2c(c1)CCN2C(=O)C1CC1	0	12	3	33*	4	-16
Nc1nnc(SCc2c(F)cccc2Cl)s1	-2	21	-7	-7	2	8
O=C(OCCOc1ccc(Cl)cc1)c1cc(S(=O)(=O)N2CCCCC2)ccc1N1CCOCC1	-5	11	0	20	4	-4
CNC(=O)COC(=O)c1c2c(nc3ccccc13)CCC2	-3	-10	4	12	1	2
CCc1nn(CC(=O)N2CCCCCC2)c(=O)c2cc3ccccc3n12	-1	-17	11	1	2	11
CN(c1ccc(Cl)cc1)c1cc2c(c3c1ccn3C)C1CCC2C1 (stereo not drawn)	-4	21	-2	-7	1	11
Cc1cccc(-c2ccc3c(c2)C2CC3CCN2)c1 (stereo not drawn)	-10	2	7	32	1	-27
COc1cccc(CNc2nc(NCc3ccccc3)nc3ccsc23)c1	15	-16	21	46*	29*	-28
CC(=O)Nc1ccc(S(=O)(=O)N2CCC3(CC2)CC(=O)c2ccccc2O3)cc1	-3	-17	9	32*	2	-15
Cn1c(=O)c(N)c2c3c(c(Br)ccc31)C(=O)c1ccccc1-2	16*	14	1	13	32*	-2
CC(C)(C)C1C=C(Sc2ccccc2)C(=O)O1 (stereo not drawn)	-2	-5	5	3	0	2
CC1CCCCN1C(=O)CN1C(=O)c2ccccc2S1(=O)=O (stereo not drawn)	-1	8	0	-8	1	4
N#Cc1ccc(OCC(O)CN2CCN(C(c3ccccc3)c3ccccc3)CC2)cc1 (stereo not drawn)	-12	19	-10	88*	2	-34
Cc1ccc(NC(=O)Nc2ccc3c(c2)N(C)C(=O)CS3)cc1C	0	-6	35*	32*	13	-23

Source: PubChem (The Scripps Research Institute Molecular Screening Center)
